Screens from PubChem BioAssay.
Most compounds without a hit are left out; they make up all but 19% or so of the library.
IL1B secr inh: inflammasome signaling inhibition, IL-1 beta readout; THP-1 LPS/ATP IL-1B secretion, AlphaLISA, 16 h; stronger effect = lower value; actives 4.7% (n = 360,000); AID 743279; activity change, % at 57.5 µM; in the data active means activity change below about -50%; inconclusive means mostly about -30% to -49%; further: on the % scale 0 is the no-effect control and ±100 the full control effect
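Secreted IL-1B measured by AlphaLISA bead assay after 16 h compound exposure of THP-1 cells; compounds (final up to 57.5 uM) added 1 h before LPS (250 ng/mL) and ATP (1.25 mM) stimulation; lower signal means less secretion.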
SW480 rerep: DNA re-replication induction in SW480 cells; SW480 DNA re-replication, Hoechst DNA content imaging, 48 h; actives 1.8% (n = 340,000); Potency, µM (top dose mostly 46.1 µM), without a hit: at the top dose re-replication activation, actives largely listed as activators; AID 624297; further: potency means the concentration at half of the fitted maximal effect; % of control where 0% means no effect; nearly all actives have a fitted effect of over 55% in size
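250 cells/well; 23 nL cpd via pin tool; 48 hr, 37 C, 5% CO2; Hoechst 40 min; imager read of total nuclear intensity, ex 405/em 500-530 nm.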
MCF10A rereplic: inducers of DNA re-replication in MCF 10A breast cells. MCF 10A DNA re-replication, Hoechst nuclear intensity, 48 h. Potency, µM (doses to about 46.1 µM), inactives show at the top dose activity, positive = re-replication, actives largely listed as activators. actives 2.9% (n = 350,000); further: potency means the concentration at half of the fitted maximal effect; % of control where 0% means no effect; nearly all actives have a fitted effect of over 50% in size
DT40 TDP1 no CPT: qHTS for Inhibitors of human tyrosyl-DNA phosphodiesterase 1 (TDP1): qHTS in cells in absence of CPT; DT40 Tdp1-/- hTDP1 cells, no CPT, ATP luminescence, 48 h; Potency, µM (top dose mostly 46.2 µM), without a hit: at the highest dose activity change, negative = growth inhibition, actives largely listed as inhibitors; actives 15% (n = 420,000); AID 686978, 2013; further: potency means the concentration at half of the fitted maximal effect; on the % scale 0 is the no-effect control and ±100 the full control effect; nearly all actives have a fitted effect of over 55% in size
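No-CPT arm: Tdp1-/-;hTDP1 DT40 cells (400/well) plus compounds, incubated ≥48 hr at 37 °C. Readout CellTiter-Glo luminescence.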
BCR signal inh: blocks chronic active B-cell receptor signaling; AID 493014; actives 0.05% (n = 340,000); ABC-DLBCL IkBa-CBG/CBR reporter, luminescence ratio, 4 h; Potency, µM (highest dose often 46.1 µM), for inactives: at the top dose activity change, negative = inhibition, most hits filed as inhibitors; active means well fitted inhibition curve with a large enough effect in the signal ratio, with a control signal flat, not every such curve was filed as active; inconclusive means small, poorly fitted or top-dose-only effect, or effect the other way, or a change in a side signal; the % refers to the signal ratio;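 further: potency means the concentration at half of the fitted maximal effect; plate controls were basal doxycycline-induced cells for no effect and cells given 10 µM MG132 for full effect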
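Compounds up to 46 uM were incubated four hours with TMD8 cells whose green CBG68 luciferase is fused to IkappaBalpha; red CBR luminescence normalised the signal, and concentration-effect curves were fitted to fusion, red and ratio data.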
DT40 TDP1 CPT: growth inhibition of DT40 Tdp1-/-;hTDP1 cells with camptothecin (screen for TDP1 inhibitors) | chicken DT40 Tdp1-/-;hTDP1 cells + 20 nM CPT, ATP luminescence, 48 h | Potency, µM (highest dose often 46.2 µM), without a hit: at the highest dose activity change, negative = growth inhibition, actives largely listed as inhibitors | actives 12% (n = 420,000) | AID 686979; further: potency means the concentration at half of the fitted maximal effect; on the % scale 0 is the no-effect control and ±100 the full control effect; nearly all actives have a fitted effect of over 55% in size
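Chicken DT40 Tdp1-/- cells stably complemented with human TDP1 were seeded at 400 cells/well in medium containing 20 nM camptothecin, exposed to pin-transferred compounds, and grown at 37 °C for at least 48 hr. Viability was read as ATP luminescence.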
The depositor's hits bear a star; ? = inconclusive; . = no result shown; ! = not active in a repeat; [ ] = dose if it differs, or a comment. Unless noted, the call rests on the fitted dose curve; in most records, active means well fitted curve in the direction sought with a large enough effect; inconclusive means small, poorly fitted or top-dose-only effect, or another doubt; inactive means no such curve, though single readings can be large; an effect the other way counts as inactive or inconclusive.

SMILES	IL1B secr inh	SW480 rerep	MCF10A rereplic	DT40 TDP1 no CPT	BCR signal inh	DT40 TDP1 CPT
Clc1ccccc1OCCCOc1cccc2cccnc12	?	-1%	13%	?	?	15µM*
CC(=O)NC(C)(c1ccccc1)c1nc(-c2csc3ccccc23)cs1 (centres undefined)	-23	.	.	16µM*	.	21µM*
CC1CN(C(=O)c2cc(S(=O)(=O)N3CCCC3)c(Cl)cc2Cl)CC(C)O1 (centres undefined)	0	-9%	-1%	18µM*	-2%	13µM*
Cc1csc2nc(-c3cccc(NC(=O)c4cccc(F)c4)c3)cn12	.	.	.	18µM*	.	18µM*
CC(C)Cc1nnc(NC(=O)c2cc3c(s2)CCC3)s1	2	23µM*	23µM*	-3%	?	-5%
Cc1ccc(S(=O)(=O)NCc2ccc(C(=O)N3CCN(Cc4ccccc4)CC3)cc2)cc1	-79*	-3%	14%	?	5%	?
CCCC(C(=O)NC1CCCC1)N(C(=O)c1snc(C(N)=O)c1N)c1ccc(F)cc1 (centres undefined)	-15	12%	?	-26%	-10%	-10%
Cc1ccc(-c2nn3c(-c4ccccc4)nnc3o2)cc1	-8	.	.	?	.	?
CNC(=S)N/N=C/c1ccc(C(C)C)cc1	-11	-6%	?	7.3µM*	.	13µM*
C(=C\c1ccco1)/c1nc2ccccc2[nH]1	37	?	9%	23µM*	?	?
COc1ccc(C(=O)C(CN2CCOCC2)c2ccccc2)cc1F (centres undefined)	-101*	?	12µM*	2.6µM*	?	4.1µM*
NS(=O)(=O)c1ccc(CCNc2ccnc3cc(Cl)ccc23)cc1	2	-7%	0%	15µM*	5%	?
COc1ccc(-n2c(CN3CCC(C)CC3)nc3ccc([N+](=O)[O-])cc3c2=O)c(OC)c1	17	-2%	-1%	?	?	18µM*
COc1cccc(-c2nc(NCc3ccccc3)c3ccccc3n2)c1O	10	-46%	28%	?	0%	?
CS(=O)(=O)N1CCC(Oc2ccccc2C(=O)N2CCN(CC3CC3)CC2)CC1	21	3%	1%	-13%	2%	-6%
Cc1c(C)c2ccc(OCC(=O)Nc3ccccn3)cc2oc1=O	-2	-12%	-7%	-9%	?	2%
COCCc1ccc(OC[C@H](O)CNC(C)C)cc1	.	0%	23%	.	.	.
Cn1c(=O)n(Cc2ccccc2)c(=O)c2c1nc1n2CCCN1Cc1ccccc1	0	-6%	3%	?	?	?
COc1cc(NC(=O)c2cccs2)c(OC)cc1NC(=O)c1cccs1	3	-2%	11%	-4%	.	8%
COc1ccc2c3c(n(C(=O)OC(C)(C)C)c2c1)C1CC=C(COC(C)=O)CN1CC3 (centres undefined)	4	.	.	16µM*	.	16µM*
COc1ccc(-c2csc(NCc3ccco3)n2)cc1	-17	8%	-8%	-18%	-1%	?
Cc1ccc(NC(=O)C2CCCN2S(=O)(=O)c2cccc3cccnc23)cc1C (centres undefined)	.	.	.	21µM*	.	?
Cc1ccc(S(=O)(=O)N2CCC(C(=O)OCC(=O)N3CC(C)CC(C)C3)CC2)cc1C (centres undefined)	8	?	-11%	-15%	1%	-14%
